For orientation: AC50 means the concentration giving half of the maximal activity seen.

Each structure is given as a SMILES string. Activity calls are given as the source filed them. The calls were made as follows: active = hit-call score of the fitted dose curve at least 0.9, where 1 is the maximum; inactive = score below 0.9.

Conditions in all cases: mRNA level, 48 h; actives raise or lower the signal
Read-out in assay [1]: Interleukin 6 Receptor (IL6R), IL6R (gene 3570)
Kind of assay: LTEA_HepaRG_IL6R: Life Technologies and Expression Analysis (LTEA) Assay for Interleukin 6 Receptor (IL6R) using HepaRG (AID 2283510).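 As to AC50: differentiated human HepaRG liver cells in serum-free induction medium; TaqMan qRT-PCR signal normalized to ACTB GAPDH and POLR2A housekeeping genes.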 Summed up: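 HepaRG, 48 h exposure, 8-pt half-log series, top 100 uM, 0.5% DMSO vehicle, duplicates. Read-out: TaqMan qRT-PCR of IL6R transcript, housekeeping-gene normalized. Gain or loss fitted relative to DMSO baseline.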

Read-out in assay [2]: Potassium channel subfamily K member 1 (KCNK1), KCNK1 (gene 3775)
Kind of assay: LTEA_HepaRG_KCNK1: Life Technologies and Expression Analysis (LTEA) Assay for Potassium channel subfamily K member 1 (KCNK1) using HepaRG (AID 2283511). The gist of the method:
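HepaRG, 48 h exposure, 8-pt half-log series top 100 uM, 0.5% DMSO vehicle, duplicates. Readout: KCNK1 transcript by qRT-PCR (Fluidigm array), housekeeping-normalized; bidirectional curve fit relative to DMSO baseline.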

Read-out in assay [3]: Keratin 19 (KRT19), KRT19 (gene 3880)
In words: LTEA_HepaRG_KRT19: Life Technologies and Expression Analysis (LTEA) Assay for Keratin 19 (KRT19) using HepaRG (AID 2283512). Summed up:
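KRT19 transcript levels, measured by Fluidigm qRT-PCR against three housekeeping genes, are fitted for gain or loss of signal relative to DMSO. Human HepaRG cells receive test chemicals (top 100 uM, half-log steps, 0.5% DMSO) for 48 hours.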

Read-out in assay [4]: JUN Transcription Factor, JUN (gene 3725)
In words: LTEA_HepaRG_JUN: Life Technologies and Expression Analysis (LTEA) Assay for JUN Transcription Factor using HepaRG (AID 2283513). Summed up:
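HepaRG, 48 h exposure, 8-pt half-log series top 100 uM, 0.5% DMSO, duplicate. JUN mRNA by qRT-PCR (Fluidigm), housekeeping-normalized (ACTB/GAPDH/POLR2A); bidirectional curve fit vs DMSO baseline.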

Read-out in assay [5]: Lipase C (LIPC), LIPC (gene 3990)
Kind of assay: LTEA_HepaRG_LIPC: Life Technologies and Expression Analysis (LTEA) Assay for Lipase C (LIPC) using HepaRG (AID 2283514). Summed up:
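HepaRG, 48 h exposure, 8-pt half-log series from 100 uM in 0.5% DMSO, duplicates. Readout: LIPC mRNA by Fluidigm qRT-PCR, housekeeping-normalized (ACTB/GAPDH/POLR2A). Gain or loss fitted bidirectionally against DMSO baseline.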

Read-out in assay [6]: Lipoprotein lipase (LPL), LPL (gene 4023)
In words: LTEA_HepaRG_LPL: Life Technologies and Expression Analysis (LTEA) Assay for Lipoprotein lipase (LPL) using HepaRG (AID 2283515). The gist of the method: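 HepaRG, 48 h exposure, 8-pt half-log dilutions from 100 uM, 0.5% DMSO vehicle, duplicates; qRT-PCR (Fluidigm array) of LPL mRNA vs housekeeping genes; bidirectional curve fit relative to DMSO baseline.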

Read-out in assay [7]: MicroRNA 122 (MIR122), gene 406906
Kind of assay: LTEA_HepaRG_MIR122: Life Technologies and Expression Analysis (LTEA) Assay for MicroRNA 122 (MIR122) using HepaRG (AID 2283516). Also: the transcript read is the microRNA miR-122. Summed up: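 qRT-PCR read-out (TaqMan, Fluidigm array), normalized to three housekeeping genes; HepaRG cells dosed 48 h at 8 concentrations up to 100 uM in 0.5% DMSO, duplicate; gain or loss fitted against DMSO baseline.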

Read-out in assay [8]: matrix metalloproteinase-10 (MMP10), MMP10 (gene 4319)
In words: LTEA_HepaRG_MMP10: Life Technologies and Expression Analysis (LTEA) Assay for matrix metalloproteinase-10 (MMP10) using HepaRG (AID 2283517). Summed up: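 Transcript levels come from Fluidigm qRT-PCR normalized to three housekeeping genes, with curves fitted bidirectionally against 0.5% DMSO. Human HepaRG cells were dosed for 48 hours at concentrations up to 100 uM.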

Read-out in assay [9]: MYC, MYC (gene 4609)
In words: LTEA_HepaRG_MYC: Life Technologies and Expression Analysis (LTEA) Assay for MYC using HepaRG (AID 2283518). Summed up:
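HepaRG, ~100,000 cells/well, collagen I; 48 h plating; serum-free induction medium; 48 h dosing, duplicate, 100 uM top, half-log, 0.5% DMSO; total RNA → qRT-PCR MYC; gain/loss fit vs DMSO.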

Read-out in assay [10]: matrix metalloproteinase-3 (MMP3), MMP3 (gene 4314)
In words: LTEA_HepaRG_MMP3: Life Technologies and Expression Analysis (LTEA) Assay for matrix metalloproteinase-3 (MMP3) using HepaRG (AID 2283519). Summed up: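 qRT-PCR read-out of MMP3 mRNA (normalised to three housekeeping genes) in HepaRG liver cells after 48 h chemical exposure; 8-point half-log series, top 100 uM, 0.5% DMSO vehicle. Bidirectional curve fitting against DMSO baseline.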

Read-out in assay [11]: Paternally Expressed 10 (PEG10), PEG10 (gene 23089)
Kind of assay: LTEA_HepaRG_PEG10: Life Technologies and Expression Analysis (LTEA) Assay for Paternally Expressed 10 (PEG10) using HepaRG (AID 2283520).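 As to AC50: differentiated HepaRG human liver cells in serum-free induction medium with 0.5% DMSO; PEG10 transcript by qRT-PCR normalised to ACTB GAPDH and POLR2A.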 The gist of the method: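 qRT-PCR read-out: PEG10 mRNA normalised to three housekeeping genes, fitted bidirectionally against 0.5% DMSO vehicle. HepaRG cells received test chemicals for 48 h in serum-free induction medium, 8 points, top 100 uM, half-log steps.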

Read-out in assay [12]: Nuclear factor NF-kappa-B p105 subunit (Homo sapiens) (UniProt P19838)
Kind of assay: LTEA_HepaRG_NFKB1: Life Technologies and Expression Analysis (LTEA) Assay for Nuclear Factor Kappa B Subunit 1 (NFKB1) using HepaRG (AID 2283521).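 Also: differentiated human HepaRG liver cells in serum-free induction medium; TaqMan qRT-PCR transcript normalised to ACTB GAPDH and POLR2A housekeeping genes.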 Summed up:
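HepaRG, 48 h exposure; 8-pt half-log series from 100 uM in 0.5% DMSO; duplicates. Readout: NFKB1 mRNA by qRT-PCR (Fluidigm arrays), housekeeping-normalized. Gain/loss fit vs DMSO baseline.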

Read-out in assay [13]: Protein phosphatase 2A (PPP2R4), PTPA (gene 5524)
In words: LTEA_HepaRG_PPP2R4: Life Technologies and Expression Analysis (LTEA) Assay for Protein phosphatase 2A (PPP2R4) using HepaRG (AID 2283522). Summed up: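 HepaRG, 48 h exposure, 8-pt half-log series from 100 uM, 0.5% DMSO vehicle, duplicates. Readout: PPP2R4 mRNA, Fluidigm qRT-PCR, housekeeping-normalized. Bidirectional curve fit vs DMSO baseline.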

Read-out in assay [14]: Phosphatase and tensin (PTEN), PTEN (gene 5728)
Kind of assay: LTEA_HepaRG_PTEN: Life Technologies and Expression Analysis (LTEA) Assay for Phosphatase and tensin (PTEN) using HepaRG (AID 2283523). The gist of the method:
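HepaRG, 48 h exposure, 8-pt half-log series from 100 uM top, 0.5% DMSO vehicle, duplicates. Readout: Fluidigm qRT-PCR of PTEN transcript; housekeeping normalization (ACTB, GAPDH, POLR2A). Gain or loss fitted relative to DMSO baseline.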

Read-out in assay [15]: solute carrier (SLC22A1), SLC22A1 (gene 6580)
In words: LTEA_HepaRG_SLC22A1: Life Technologies and Expression Analysis (LTEA) Assay for solute carrier (SLC22A1) using HepaRG (AID 2283524).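 As to AC50: differentiated human HepaRG liver cells in serum-free induction medium.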 Summed up: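 qRT-PCR readout (TaqMan, Fluidigm arrays) of SLC22A1 transcript, normalized to three housekeeping genes; bidirectional curve fit relative to 0.5% DMSO vehicle. Differentiated human HepaRG cells, 48 h chemical exposure, top concentration 100 uM, half-log steps, eight points.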

Read-out in assay [16]: Pyruvate Dehydrogenase Kinase 4 (PDK4), PDK4 (gene 5166)
Kind of assay: LTEA_HepaRG_PDK4: Life Technologies and Expression Analysis (LTEA) Assay for Pyruvate Dehydrogenase Kinase 4 (PDK4) using HepaRG (AID 2283525). The gist of the method: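 HepaRG (human liver line), 48 h chemical exposure, 8-pt half-log CRC top 100 uM, 0.5% DMSO vehicle, duplicates. Readout: TaqMan qRT-PCR of PDK4 mRNA, housekeeping-normalized; gain/loss fit relative to DMSO baseline.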

Read-out in assay [17]: NAD(P)H dehydrogenase [quinone] 1 (NQO1), NQO1 (gene 1728)
In words: LTEA_HepaRG_NQO1: Life Technologies and Expression Analysis (LTEA) Assay for NAD(P)H dehydrogenase [quinone] 1 (NQO1) using HepaRG (AID 2283526). The gist of the method: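 qRT-PCR read-out (Fluidigm TaqMan), normalized to three housekeeping genes, after 48 h chemical exposure of HepaRG cells. Concentrations: eight points, top 100 uM, half-log steps, 0.5% DMSO vehicle. Gain or loss of signal fitted relative to DMSO.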

Read-out in assay [18]: Nuclear factor erythroid 2-related factor 2 (Homo sapiens) (UniProt Q16236)
Kind of assay: LTEA_HepaRG_NFE2L2: Life Technologies and Expression Analysis (LTEA) Assay for Nuclear factor erythroid 2-related factor 2 (NFE2L2) Transcription Factor using HepaRG (AID 2283527).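 As to outcome: TaqMan qRT-PCR transcript level normalised to ACTB GAPDH and POLR2A housekeeping genes.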 Summed up: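 HepaRG, 48 h dosing, 8-pt half-log series from 100 uM in 0.5% DMSO, duplicates. Read-out: NFE2L2 mRNA by qRT-PCR (ACTB/GAPDH/POLR2A normalization). Bidirectional curve fit vs DMSO baseline.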

Read-out in assay [19]: succinate dehydrogenase complex iron sulfur subunit B (SDHB), SDHB (gene 6390)
In words: LTEA_HepaRG_SDHB: Life Technologies and Expression Analysis (LTEA) Assay for succinate dehydrogenase complex iron sulfur subunit B (SDHB) using HepaRG (AID 2283528). Summed up:
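Readout is SDHB transcript level by qRT-PCR, normalised to three housekeeping genes and fitted bidirectionally against 0.5% DMSO vehicle. Human HepaRG cells were treated for 48 h at up to 100 uM.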

Read-out in assay [20]: Signal transducer and activator of transcription 3 (Homo sapiens) (UniProt P40763)
In words: LTEA_HepaRG_STAT3: Life Technologies and Expression Analysis (LTEA) Assay for Signal transducer and activator of transcription (STAT3) using HepaRG (AID 2283529). Summed up:
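HepaRG, 48 h exposure, 8-pt half-log series (top 100 uM), 0.5% DMSO vehicle, duplicates. Readout: STAT3 transcript by Fluidigm qRT-PCR, housekeeping-normalized; bidirectional fit vs DMSO baseline.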

Sequence of Nuclear factor NF-kappa-B p105 subunit (Homo sapiens) (P19838 whole entry, looked up): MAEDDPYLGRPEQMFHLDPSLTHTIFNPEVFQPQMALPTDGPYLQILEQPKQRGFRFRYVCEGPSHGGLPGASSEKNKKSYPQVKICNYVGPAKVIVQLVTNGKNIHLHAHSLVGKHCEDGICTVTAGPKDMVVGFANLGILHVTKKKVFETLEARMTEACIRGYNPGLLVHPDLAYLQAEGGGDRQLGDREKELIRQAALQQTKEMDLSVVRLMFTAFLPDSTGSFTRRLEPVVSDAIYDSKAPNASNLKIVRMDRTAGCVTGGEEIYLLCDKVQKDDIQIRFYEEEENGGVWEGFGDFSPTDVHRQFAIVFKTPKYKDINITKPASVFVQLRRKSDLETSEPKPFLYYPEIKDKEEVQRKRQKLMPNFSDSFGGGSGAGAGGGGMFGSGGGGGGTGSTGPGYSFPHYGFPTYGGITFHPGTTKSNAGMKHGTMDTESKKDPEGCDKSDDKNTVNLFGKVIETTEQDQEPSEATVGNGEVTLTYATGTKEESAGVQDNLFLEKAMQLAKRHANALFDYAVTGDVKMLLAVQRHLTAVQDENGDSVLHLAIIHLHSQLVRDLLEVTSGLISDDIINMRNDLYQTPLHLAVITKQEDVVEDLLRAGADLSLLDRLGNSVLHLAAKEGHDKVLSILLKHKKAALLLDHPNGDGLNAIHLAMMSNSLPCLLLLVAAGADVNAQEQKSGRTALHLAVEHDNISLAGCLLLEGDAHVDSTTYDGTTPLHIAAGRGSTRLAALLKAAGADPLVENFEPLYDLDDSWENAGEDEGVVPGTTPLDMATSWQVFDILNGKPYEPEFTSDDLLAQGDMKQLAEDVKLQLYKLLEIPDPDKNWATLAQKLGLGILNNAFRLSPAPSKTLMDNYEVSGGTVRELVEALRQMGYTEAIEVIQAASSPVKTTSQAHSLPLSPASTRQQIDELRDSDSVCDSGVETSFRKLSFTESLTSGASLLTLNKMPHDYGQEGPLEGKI
Sequence of Nuclear factor erythroid 2-related factor 2 (Homo sapiens) (Q16236 whole entry, looked up): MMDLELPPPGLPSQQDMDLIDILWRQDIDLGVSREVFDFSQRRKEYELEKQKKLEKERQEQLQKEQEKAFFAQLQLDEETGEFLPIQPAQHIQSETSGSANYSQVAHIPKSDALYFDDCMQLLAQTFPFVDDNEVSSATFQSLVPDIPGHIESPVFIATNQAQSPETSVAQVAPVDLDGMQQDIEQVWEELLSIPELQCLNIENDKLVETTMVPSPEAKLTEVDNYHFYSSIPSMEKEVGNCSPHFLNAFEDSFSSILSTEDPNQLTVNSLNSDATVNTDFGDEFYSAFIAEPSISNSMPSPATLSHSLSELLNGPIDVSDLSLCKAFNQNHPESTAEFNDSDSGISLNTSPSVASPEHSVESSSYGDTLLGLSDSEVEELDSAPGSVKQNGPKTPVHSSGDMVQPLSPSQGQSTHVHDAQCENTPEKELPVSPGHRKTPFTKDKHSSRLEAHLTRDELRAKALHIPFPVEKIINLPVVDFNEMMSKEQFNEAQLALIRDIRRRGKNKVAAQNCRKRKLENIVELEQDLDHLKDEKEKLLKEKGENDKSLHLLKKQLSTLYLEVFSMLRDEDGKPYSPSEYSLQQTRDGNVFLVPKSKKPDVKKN
Sequence of Signal transducer and activator of transcription 3 (Homo sapiens) (P40763 whole entry, looked up): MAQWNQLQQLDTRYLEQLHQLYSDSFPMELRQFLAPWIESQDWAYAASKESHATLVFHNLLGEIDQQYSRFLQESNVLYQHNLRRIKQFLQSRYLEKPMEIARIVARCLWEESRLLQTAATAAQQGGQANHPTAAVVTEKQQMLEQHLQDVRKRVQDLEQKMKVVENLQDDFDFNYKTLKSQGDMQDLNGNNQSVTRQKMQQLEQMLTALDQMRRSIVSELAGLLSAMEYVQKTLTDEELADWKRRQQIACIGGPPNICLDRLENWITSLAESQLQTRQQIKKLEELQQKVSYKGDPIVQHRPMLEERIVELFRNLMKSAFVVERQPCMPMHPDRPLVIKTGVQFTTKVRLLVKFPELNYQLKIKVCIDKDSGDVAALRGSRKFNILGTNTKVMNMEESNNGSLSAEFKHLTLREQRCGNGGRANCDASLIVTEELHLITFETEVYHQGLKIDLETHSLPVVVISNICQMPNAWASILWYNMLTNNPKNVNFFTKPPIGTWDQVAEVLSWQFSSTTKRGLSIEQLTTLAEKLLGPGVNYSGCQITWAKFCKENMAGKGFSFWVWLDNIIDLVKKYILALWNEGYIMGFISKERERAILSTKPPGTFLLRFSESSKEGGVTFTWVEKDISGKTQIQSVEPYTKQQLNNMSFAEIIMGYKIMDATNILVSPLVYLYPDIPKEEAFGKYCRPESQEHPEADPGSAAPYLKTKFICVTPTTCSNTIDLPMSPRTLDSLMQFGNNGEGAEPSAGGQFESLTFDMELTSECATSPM

For `COc1cc(OC)nc(NC(=O)NS(=O)(=O)c2ncccc2OCC(F)(F)F)n1`, the compound was called inactive in assay [1], in assay [2], in assay [3], in assay [4], in assay [5] and in assay [6]. In addition, the compound was classed as inactive in assay [7], in [8], in assay [9], in assay [10], in assay [11] and in assay [12]. Moreover, the compound was called inactive in [13], in [14], in assay [15], in assay [17], in assay [18] and in [19]. Moreover, the compound was called inactive in [20]. Besides, in assay [16], the AC50 was 0.129 µM (active).

On to `CC(C)(C)C(=O)C(Oc1ccc(Cl)cc1)n1cncn1` (configuration not stated), for which the outcome in assay [1], in assay [2], in assay [3], in [4], in [5] and in assay [6] was inactive. Further, the result in assay [7], in assay [8], in [9], in assay [10], in [11] and in assay [12] was inactive. Also, the call in assay [13], in assay [14], in [16], in assay [17], in assay [18] and in assay [19] was inactive. Also, the call in assay [20] was inactive.

`CCC(C)n1c(=O)[nH]c(C)c(Br)c1=O` (configuration not stated): the half-maximal activity concentration (AC50) in [1] is 6.3 µM (active); in [3], 11.8 µM (active); in assay [5] it was 23.3 µM (active); in assay [6] it was 14.4 µM (active); in assay [7], 10.4 µM (active); in assay [11] it was 21.1 µM (active). The AC50 was 19.2 µM (active) in [15], 50 µM (active) in assay [16], 7.04 µM (active) in assay [18] and 31.8 µM (active) in assay [20]. In addition, the outcome in [2], in assay [4], in assay [8], in assay [10], in assay [12] and in assay [13] was inactive. Besides, the compound was classed as inactive in [14] and in [19].

Values taken from PubChem BioAssay (EPA / NIEHS).
